Source: PubChem BioAssay
Values joined by “and” are separate entries in the source; they are usually repeats but may differ in a detail not shown here. Identical values can stand only once. Active and inactive are the calls of the source.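 Rule for the calls, unless noted: active = mean z-score across replicates of 1.96 or higher in either the MELAS or the Rieske mutant cell line; inactive = the rest.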

Assays:
[1] = viability loss with induced miR-34 in A549 – imaging, A549 dox-inducible miR-34, nuclei and caspase counts, primary screen (AID 1347080;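 active = compounds whose cell count with miR-34 switched on is under 0.7 times the count with it off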); settings: A549 miR-34 inducible, Hoechst nuclei count, 48 h
[2] = MELAS cybrid and Rieske KO viability enhancers – cell-based, MELAS cybrids, Rieske KO mouse fibroblasts, CellTiter-Glo, primary screen (AID 1508586); settings: low glucose;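 note: z relative to plate mean and SD of compound and empty wells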
[3] = stronger effect = lower value, cell number ratio, induced over uninduced
[4] = measured here: relative caspase fold change +Dox/-Dox
[5] = measured here: total cells with miR-34 induction, stronger effect = lower value
[6] = measured here: total cells without miR-34 induction
[7] = MELAS cybrid survival, CellTiter-Glo 48 h, stronger effect = higher value
[8] = Rieske KO mouse fibroblast survival, CellTiter-Glo 72 h
Note: test concentration not given here.

Row | SMILES | fold change [1, 3] | fold change [1, 4] | cell count [1, 5] | cell count [1, 6] | z-score [2, 7] | z-score [2, 8]
1 | COc1cccc2c1C(=O)c1c(O)c3c(c(O)c1C2=O)C[C@@](O)(C(=O)CO)C[C@@H]3OC1CC(N)C(OC2CCCCO2)C(C)O1 (some centres undefined) | 1.07 (inactive) | 1.21 | 1240 | 1150 | 3.19 (active) | -0.724
2 | Cc1nc(Nc2n[nH]c3c2CN(C(=O)NC(CN(C)C)c2ccccc2)C3(C)C)c2sccc2n1 (centres undefined) | 1.06 (inactive) | 0.274 | 1510 | 1420 | 0.106 (inactive) | -7.7
3 | CCN1CCN(Cc2ccc(-c3cc4c(NC(C)c5ccccc5)ncnc4[nH]3)cc2)CC1 (centres undefined) | 1.04 (inactive) | 0.932 | 3430 | 3280 | -0.0772 (inactive) | 0.518
4 | CC(C)C(C(=O)Nc1ccc(C(=O)NO)cc1)c1ccccc1 (centres undefined) | 0.964 (inactive) | 0.891 | 1000 | 1040 | 2.39 (active) | 0.0158
5 | CC(=O)O[C@@]1(C(C)=O)CC[C@H]2[C@@H]3CCC4=CC(=O)CCC4=C3C(c3ccc(N(C)C)cc3)C[C@@]21C (some centres undefined) | 1.04 (inactive) | 0.797 | 6660 | 6380 | -0.373 (inactive) | -0.0703
6 | COc1cc(C2c3cc4c(cc3C(OC3OC5COC(c6cccs6)OC5C(O)C3O)C3COC(=O)[C@H]23)OCO4)cc(OC)c1O (some centres undefined) | 1.06 (inactive) | 0.936 | 1550 | 1460 | 0.486 (inactive) | 0.638
7 | CCn1c2ccccc2c2cc(Nc3ccnc(NCCCN4CCOCC4)n3)ccc21 | 1.23 (inactive) | 0.454 | 2810 | 2280 | -0.307 (inactive) | 0.428
8 | CCCN(CCc1cccs1)C1CCc2c(O)cccc2C1 (centres undefined) | 0.911 (inactive) | 0.584 | 8660 | 9500 | -0.281 (inactive) | -0.2
9 | O=C1NC(=O)C(=Cc2ccc(-c3ccc(F)cc3)o2)S1 | 0.882 (inactive) | 0.688 | 8240 | 9340 | -0.386 (inactive) | 0.141
10 | COc1ccc(CNc2nc(N3CCCC3CO)ncc2C(=O)NCc2ncccn2)cc1Cl (centres undefined) | 0.988 (inactive) | 1.09 | 8210 | 8300 | -0.603 (inactive) | -0.114
11 | Cc1ccc(C(=O)N(CCCN)C(c2oc3cc(Cl)ccc3c(=O)c2Cc2ccccc2)C(C)C)cc1 (centres undefined) | 0.942 (inactive) | 0.732 | 1220 | 1290 | 2.62 (active) | 0.0146
12 | CC(NC(=O)CCc1nc2ccccc2c(=O)[nH]1)c1ccccc1 (centres undefined) | 0.914 (inactive) | 0.487 | 8620 | 9430 | -0.406 (inactive) | -0.138
13 | CCC(CC)(NC(=O)C(C)C)C(=O)NC(CCCN=C(N)N)C(=O)NC1(C(=O)NC(c2ccc(F)cc2)c2ccc(F)cc2)CCCC1 (centres undefined) | 0.936 (inactive) | 0.709 | 9110 | 9730 | -0.415 (inactive) | -0.654
14 | COc1c(C)c(C(=O)c2ccc(N)c(C(=O)O)c2)n2ccccc12 | 0.908 (inactive) | 0.344 | 7600 | 8370 | 0.355 (inactive) | -2.17
15 | CC(CN1CC(=O)NC(=O)C1)N1CC(=O)NC(=O)C1 (centres undefined) | 0.969 (inactive) | 1.09 | 5760 | 5950 | -0.442 (inactive) | 0.325
16 | O=C(c1ccc(C=Cc2n[nH]c3ccccc23)cc1)N1CCNCC1 | 0.879 (inactive) | 0.981 | 2420 | 2750 | 0.658 (inactive) | -1.76
17 | O=C(O)C1OC(Oc2cc3oc(-c4ccccc4)cc(=O)c3c(O)c2O)C(O)C(O)C1O (centres undefined) | 0.916 (inactive) | 1.12 | 7800 | 8520 | -0.174 (inactive) | 0.279
18 | Cc1ccc(-c2c(-c3nn(C)c4ncnc(N5CCC(N6CCCCC6)C5)c34)cnn2C)cc1 (centres undefined) | 0.989 (inactive) | 0.458 | 8040 | 8120 | -0.254 (inactive) | -0.0628
19 | O=S(=O)(c1ccccc1)c1cnc2c(N3CCNCC3)cccc2c1 | 0.946 (inactive) | 0.61 | 7690 | 8130 | -0.577 (inactive) | -0.0242
20 | CCCCCCCCCCCCCCCC(=O)OC1C(SC)OC(C(NC(=O)C2CC(CCC)CN2C)C(C)Cl)C(O)C1O (centres undefined) | 0.883 (inactive) | 0.558 | 9240 | 10500 | -0.438 (inactive) | -0.237
21 | CCC1OC(=O)C(C)C(OC2C[C@@](C)(OC)C(O)C(C)O2)C(C)C(OC2OC(C)CC(N(C)C)C2O)[C@](C)(O)CC(C)C(=NOCOCCOC)C(C)C(O)[C@]1(C)O (some centres undefined) | 0.909 (inactive) | 0.933 | 9240 | 10200 | -0.34 (inactive) | 0.815
22 | COc1cc(C2Oc3ccc(C4Oc5cc(O)cc(O)c5C(=O)C4O)cc3OC2CO)ccc1O (centres undefined) | 0.913 (inactive) | 0.744 | 8070 | 8840 | -0.245 (inactive) | -0.07

Row | SMILES | fold change [1, 3] | fold change [1, 4] | cell count [1, 5] | cell count [1, 6] | z-score [2, 7] | z-score [2, 8]
23 | N#Cc1ccc2[nH]c(O)c(-c3ccc(CN4CCOCC4)cn3)c2c1 | 0.757 (inactive) | 0.717 | 2200 | 2900 | 1.12 (inactive) | -0.87
24 | COc1c(O)cc2c(c1O)[C@@H]1OC(CO)C(O)C(O)[C@H]1OC2=O (some centres undefined) | 0.888 (inactive) | 1.9 | 8260 | 9300 | -0.313 (inactive) | 0.533
25 | CC1=C(C(=O)O)N2C(=O)C(NC(=O)C(N)c3ccccc3)[C@@H]2SC1 (some centres undefined) | 0.987 (inactive) | 0.849 | 7060 | 7150 | -0.417 (inactive) | 0.0723
26 | CC(C)(O)C1CC[C@@](C)([C@@H]2C(O)C[C@@]3(C)[C@@H]4CC(OC5OC(CO)C(O)C(O)C5O)[C@H]5C(C)(C)C(OC6OCC(O)C(O)C6O)CC[C@@]56C[C@]46CC[C@]23C)O1 (some centres undefined) | 0.936 (inactive) | 0.796 | 9300 | 9940 | -0.378 (inactive) | 0.478
27 | Cc1nc(NC(=O)N2CCCC2C(N)=O)sc1-c1csc(C(C)(C)C)n1 (centres undefined) | 0.968 (inactive) | 0.607 | 6880 | 7100 | -0.368 (inactive) | 0.104
28 | NCc1c[nH]c(=S)n1C1CCc2c(F)cc(F)cc2C1 (centres undefined) | 0.817 (inactive) | 2.13 | 7940 | 9720 | -0.197 (inactive) | -0.149
29 | O=C(NNc1nc2cc(F)ccc2n2cccc12)c1cnccn1 | 0.939 (inactive) | 0.345 | 2180 | 2330 | 1.52 (inactive) | -2.55
30 | CCC(C)CC(C)CCCCCCCCC(=O)NC1CC(O)C(NCCN)NC(=O)[C@@H]2C(O)CCN2C(=O)[C@@H](C(O)CCN)NC(=O)[C@H](C(O)C(O)c2ccc(O)cc2)NC(=O)[C@@H]2CC(O)CN2C(=O)[C@H](C(C)O)NC1=O (some centres undefined) | 0.95 (inactive) | 0.316 | 7980 | 8400 | -0.141 (inactive) | 0.0344
31 | O=C1NC(=O)C(=Cc2ccc3c(c2)OC(F)(F)O3)S1 | 0.912 (inactive) | 0.633 | 8930 | 9790 | -0.318 (inactive) | -0.248
32 | C[C@@H]1C(=O)O[C@H]2CC34[C@H]5C[C@@H](C(C)(C)C)C36C(OC(=O)[C@H]6O)O[C@@]4(C(=O)O5)[C@]21O (some centres undefined) | 0.955 (inactive) | 1.23 | 7970 | 8340 | -0.0435 (inactive) | 0.0455
33 | C=C[C@@]1(C)CC(OC(=O)CSC2C[C@H]3CC[C@@H](C2)N3C)[C@]2(C)C(C)CC[C@]3(CCC(=O)[C@H]32)C(C)C1O (some centres undefined) | 0.984 (inactive) | 1.2 | 7780 | 7910 | 2.23 (active) | 5.36
34 | CC(=O)OCC(=O)[C@]1(O)CC[C@H]2[C@@H]3CCC4=CC(=O)CC[C@]4(C)[C@@H]3C(=O)C[C@@]21C | 0.938 (inactive) | 0.685 | 9630 | 10300 | -0.429 (inactive) | -0.073
35 | COc1cc2ncnc(Nc3ccc(F)c(Cl)c3)c2cc1NC(=O)C=CCN1CCCCC1 | 1.12 (inactive) | 0.707 | 3310 | 2960 | -0.496 (inactive) | -1.94
36 | COc1ccc(C2CC(=O)c3c(O)cc(OC4OC(COC5OC(C)C(O)C(O)C5O)C(O)C(O)C4O)cc3O2)cc1O (centres undefined) | 0.944 (inactive) and 0.996 (inactive) | 0.804 and 0.887 | 9100 and 9620 | 9630 and 9660 | -0.317 (inactive) and -0.329 (inactive) | 0.0192 and 0.287
37 | CC(C)(C)OC(=O)NC1CCCCCC=CC2C[C@@]2(C(=O)NS(=O)(=O)C2CC2)NC(=O)C2CC(OC(=O)N3Cc4cccc(F)c4C3)CN2C1=O (some centres undefined) | 0.897 (inactive) | 1.55 | 6840 | 7630 | -0.451 (inactive) | 0.469
38 | CC(=CC(=O)Nc1ccccc1C(=O)O)c1ccc2ccccc2c1 | 0.983 (inactive) | 1.42 | 7300 | 7430 | -0.436 (inactive) | 0.934
39 | CCCCc1ncc(C=C(Cc2cccs2)C(=O)O)n1Cc1ccc(C(=O)O)cc1 | 0.858 (inactive) | 0.882 | 8440 | 9840 | -0.00421 (inactive) | -0.115
40 | OCC1OC(c2ccc(Cl)c(Cc3ccc(OC4CCOC4)cc3)c2)C(O)C(O)C1O (centres undefined) | 0.997 (inactive) | 0.234 | 8710 | 8730 | -0.39 (inactive) | -0.293
41 | CC(=O)SC1CC2=CC(=O)CC[C@]2(C)[C@@H]2CC[C@@]3(C)[C@@H](CC[C@]34CCC(=O)O4)[C@H]12 (some centres undefined) | 0.898 (inactive) | 0.8 | 7310 | 8140 | -0.198 (inactive) | -0.323
42 | COC1CC2CCC(C)[C@](O)(O2)C(=O)C(=O)N2CCCC[C@H]2C(=O)OC(C(C)CC2CCC(n3cnnn3)C(OC)C2)CC(=O)C(C)C=C(C)C(O)C(OC)C(=O)C(C)CC(C)C=CC=CC=C1C (some centres undefined) | 1.13 (inactive) | 0.353 | 5100 | 4500 | 3.99 (active) | 2.04
43 | COC(=O)[C@]12CCC(C)(C)C[C@@H]1[C@@H]1C(=O)C=C3[C@]4(C)C=C(C#N)C(=O)C(C)(C)[C@@H]4CC[C@@]3(C)[C@]1(C)CC2 | 0.818 (inactive) | 0.469 | 308 | 376 | -0.649 (inactive) | -3.82
44 | CCCC(=O)Nc1cccc(NC(=O)c2ccccc2Br)c1 | 0.957 (inactive) | 0.928 | 7570 | 7910 | -0.112 (inactive) | -0.0371
